# Reference: PubChem BioAssay AID1159580 (chemical genetic matrix, 2015)
# The whole screen tested about 5,500 compounds, of which about 2,000 (36%) were called active. Inconclusive results (about 18%) are left out. The list shows a part of the results. A number with no mark means an inactive call. Cut-off read from the data, not from the text of the source: active = normalized growth mostly below about 0.91 (no sharp cut-off); inconclusive = no clear call, values can overlap the other calls; inactive = mostly above about 0.92.
# Experiment: chemical genetic growth profiling, strain panel (AID 1159580);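 note: tested at 20 µM; growth read once vehicle control cultures reached saturation at 30 °C; 1 = growth at the plate median or of vehicle wells; lower values mean less growth of the strain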
# Details: growth OD
smiles,measurement,setting,value
CC(CN(C)C)CN1c2ccccc2Sc2ccccc21 (configuration not stated),normalized growth,"S. cerevisiae deletion strains, locus YJR075W, strain HOC1, hits give low values",0.986
same,normalized growth,"S. cerevisiae deletion strains, locus YKL009W, strain mrt4, hits give low values",0.99
same,normalized growth,"S. cerevisiae deletion strains, locus YKL068W, hits give low values",0.981
same,normalized growth,"S. cerevisiae deletion strains, locus YKL085W, strain MDH1 (second series), hits give low values",1.01
same,normalized growth,"S. cerevisiae deletion strains, locus YKL085W, strain MDH1, hits give low values",1.01
same,normalized growth,"S. cerevisiae deletion strains, locus YKL160W, strain elf1, hits give low values",1.01
same,normalized growth,"S. cerevisiae deletion strains, locus YKL190W, strain CNB1, hits give low values",0.999
same,normalized growth,"S. cerevisiae deletion strains, locus YKR001C, strain vps1, hits give low values",0.991
same,normalized growth,"S. cerevisiae deletion strains, locus YKR026C, strain gcn3, hits give low values",1.02
same,normalized growth,"S. cerevisiae deletion strains, locus YKR091W, strain srl3, hits give low values",1.02
same,normalized growth,"S. cerevisiae deletion strains, locus YLL001W, strain dnm1, hits give low values",1.02
same,normalized growth,"S. cerevisiae deletion strains, locus YLL026W, hits give low values",1.02
same,normalized growth,"S. cerevisiae deletion strains, locus YLL041C, strain sdh2, hits give low values",1.01
same,normalized growth,"S. cerevisiae deletion strains, locus YLR027C, strain aat2, hits give low values",1.02
same,normalized growth,"S. cerevisiae deletion strains, locus YLR039C, strain RIC1, hits give low values",1.34 [resistant] (active)
same,normalized growth,"S. cerevisiae deletion strains, locus YLR058C, strain SHM2, hits give low values",0.985
same,normalized growth,"S. cerevisiae deletion strains, locus YLR102C, strain apc9, hits give low values",0.993
same,normalized growth,"S. cerevisiae deletion strains, locus YLR113W, strain HOG1, hits give low values",0.988
same,normalized growth,"S. cerevisiae deletion strains, locus YLR221C, strain rsa3, hits give low values",1.02
same,normalized growth,"S. cerevisiae deletion strains, locus YLR258W, strain gsy2, hits give low values",1.02
same,normalized growth,"S. cerevisiae deletion strains, locus YLR262C, strain YPT6 (second series), hits give low values",1.1
same,normalized growth,"S. cerevisiae deletion strains, locus YLR262C, strain YPT6, hits give low values",1.44 [resistant] (active)
same,normalized growth,"S. cerevisiae deletion strains, locus YLR268W, strain sec22, hits give low values",0.918
same,normalized growth,"S. cerevisiae deletion strains, locus YLR320W, strain mms22, hits give low values",1.01
same,normalized growth,"S. cerevisiae deletion strains, locus YLR330W, strain CHS5, hits give low values",0.999
same,normalized growth,"S. cerevisiae deletion strains, locus YLR342W, strain FKS1 (second series), hits give low values",0.888
same,normalized growth,"S. cerevisiae deletion strains, locus YLR342W, strain FKS1, hits give low values",1.03
same,normalized growth,"S. cerevisiae deletion strains, locus YLR357W, strain rsc2, hits give low values",1.04
same,normalized growth,"S. cerevisiae deletion strains, locus YLR370C, strain arc18, hits give low values",1.02
same,normalized growth,"S. cerevisiae deletion strains, locus YLR371W, strain rom2, hits give low values",0.994
same,normalized growth,"S. cerevisiae deletion strains, locus YLR384C, strain iki3, hits give low values",1.02
same,normalized growth,"S. cerevisiae deletion strains, locus YLR418C, strain cdc73, hits give low values",0.874
same,normalized growth,"S. cerevisiae deletion strains, locus YML016C, strain PPZ1, hits give low values",0.992
same,normalized growth,"S. cerevisiae deletion strains, locus YML032C, strain rad52, hits give low values",0.968
same,normalized growth,"S. cerevisiae deletion strains, locus YML120C, strain ndi1, hits give low values",0.998
same,normalized growth,"S. cerevisiae deletion strains, locus YML124C, strain tub3, hits give low values",0.995
same,normalized growth,"S. cerevisiae deletion strains, locus YMR058W, strain fet3, hits give low values",1.01
same,normalized growth,"S. cerevisiae deletion strains, locus YMR078C, strain ctf18, hits give low values",0.985
same,normalized growth,"S. cerevisiae deletion strains, locus YMR125W, strain sto1, hits give low values",1.02
same,normalized growth,"S. cerevisiae deletion strains, locus YMR129W, hits give low values",1.02
same,normalized growth,"S. cerevisiae deletion strains, locus YMR205C, strain PFK2, hits give low values",1.03
same,normalized growth,"S. cerevisiae deletion strains, locus YMR223W, strain ubp8, hits give low values",0.98
same,normalized growth,"S. cerevisiae deletion strains, locus YMR231W, strain pep5, hits give low values",1.03
same,normalized growth,"S. cerevisiae deletion strains, locus YMR263W, strain SAP30, hits give low values",0.978
same,normalized growth,"S. cerevisiae deletion strains, locus YMR307W, strain GAS1, hits give low values",1.03
same,normalized growth,"S. cerevisiae deletion strains, locus YNL067W, strain RPL9B, hits give low values",0.967
same,normalized growth,"S. cerevisiae deletion strains, locus YNL071W, strain lat1, hits give low values",1.02
same,normalized growth,"S. cerevisiae deletion strains, locus YNL128W, strain TEP1, hits give low values",0.988
same,normalized growth,"S. cerevisiae deletion strains, locus YNL153C, strain GIM3, hits give low values",0.953
same,normalized growth,"S. cerevisiae deletion strains, locus YNL183C, strain NPR1, hits give low values",0.948
same,normalized growth,"S. cerevisiae deletion strains, locus YNL209W, strain ssb2, hits give low values",1.02
same,normalized growth,"S. cerevisiae deletion strains, locus YNL233W, strain BNI4, hits give low values",0.969
same,normalized growth,"S. cerevisiae deletion strains, locus YNL248C, strain rpa49, hits give low values",1.02
same,normalized growth,"S. cerevisiae deletion strains, locus YNL250W, strain rad50, hits give low values",0.985
same,normalized growth,"S. cerevisiae deletion strains, locus YNL271C, strain bni1, hits give low values",0.992
same,normalized growth,"S. cerevisiae deletion strains, locus YNL298W, strain CLA4, hits give low values",0.991
same,normalized growth,"S. cerevisiae deletion strains, locus YNL307C, strain MCK1, hits give low values",0.974
same,normalized growth,"S. cerevisiae deletion strains, locus YNL322C, strain KRE1 (second series), hits give low values",1.04
same,normalized growth,"S. cerevisiae deletion strains, locus YNL322C, strain KRE1, hits give low values",0.998
same,normalized growth,"S. cerevisiae deletion strains, locus YNR049C, strain mso1, hits give low values",1.04
same,normalized growth,"S. cerevisiae deletion strains, locus YNR052C, strain pop2, hits give low values",0.974
same,normalized growth,"S. cerevisiae deletion strains, locus YOL006C, strain TOP1, hits give low values",0.922
same,normalized growth,"S. cerevisiae deletion strains, locus YOL012C, strain htz1",0.837
same,normalized growth,"S. cerevisiae deletion strains, locus YOL147C, strain pex11, hits give low values",0.996
same,normalized growth,"S. cerevisiae deletion strains, locus YOR001W, strain rrp6, hits give low values",1.01
same,normalized growth,"S. cerevisiae deletion strains, locus YOR061W, strain CKA2, hits give low values",0.996
same,normalized growth,"S. cerevisiae deletion strains, locus YOR069W, strain VPS5, hits give low values",0.984
same,normalized growth,"S. cerevisiae deletion strains, locus YOR070C, strain gyp1, hits give low values",1.02
same,normalized growth,"S. cerevisiae deletion strains, locus YOR080W, strain dia2, hits give low values",1.02
same,normalized growth,"S. cerevisiae deletion strains, locus YOR083W, strain WHI5, hits give low values",0.987
same,normalized growth,"S. cerevisiae deletion strains, locus YOR106W, strain vam3, hits give low values",1.05
same,normalized growth,"S. cerevisiae deletion strains, locus YOR136W, strain idh2, hits give low values",0.987
same,normalized growth,"S. cerevisiae deletion strains, locus YOR144C, strain elg1, hits give low values",0.993
same,normalized growth,"S. cerevisiae deletion strains, locus YOR184W, strain ser1, hits give low values",1.02
same,normalized growth,"S. cerevisiae deletion strains, locus YOR231W, strain MKK1, hits give low values",0.997
same,normalized growth,"S. cerevisiae deletion strains, locus YOR265W, strain rbl2, hits give low values",1.03
same,normalized growth,"S. cerevisiae deletion strains, locus YOR270C, strain vph1, hits give low values",1.08
same,normalized growth,"S. cerevisiae deletion strains, locus YOR290C, strain snf2, hits give low values",1.02
same,normalized growth,"S. cerevisiae deletion strains, locus YOR316C, strain cot1, hits give low values",0.992
same,normalized growth,"S. cerevisiae deletion strains, locus YPL051W, strain arl3, hits give low values",0.996
same,normalized growth,"S. cerevisiae deletion strains, locus YPL055C, strain LGE1, hits give low values",0.992
same,normalized growth,"S. cerevisiae deletion strains, locus YPL078C, strain atp4, hits give low values",1.01
same,normalized growth,"S. cerevisiae deletion strains, locus YPL106C, strain sse1, hits give low values",1.03
same,normalized growth,"S. cerevisiae deletion strains, locus YPL240C, strain hsp82, hits give low values",0.997
same,normalized growth,"S. cerevisiae deletion strains, locus YPL241C, strain CIN2, hits give low values",0.999
same,normalized growth,"S. cerevisiae deletion strains, locus YPL256C, strain CLN2, hits give low values",0.99
same,normalized growth,"S. cerevisiae deletion strains, locus YPR119W, strain clb2, hits give low values",0.997
same,normalized growth,"S. cerevisiae deletion strains, locus YPR141C, strain kar3, hits give low values",0.983
same,normalized growth,"S. cerevisiae deletion strains, locus YPR163C, strain tif3, hits give low values",0.966
same,normalized growth,"S. cerevisiae deletion strains, locus YPR167C, strain met16, hits give low values",0.99
same,normalized growth,"S. cerevisiae deletion strains, strain wtn01, hits give low values",0.968
same,normalized growth,"S. cerevisiae strains, strain wild type, hits give low values",0.992
